From PubChem
Shown are actives, neighbours in structure and some others; about 0.59% of the full set was active somewhere.
Mtb hypoxia inh: Mtb hypoxia fluorescent reporter inhibition; fluorescence inhibition, % (no concentration beside the values); M. tuberculosis hypoxia-regulated fluorescent reporter, fluorescence; 0.1% of 300,000 active; in the data active means fluorescence inhibition mostly above about 23%, no sharp cut-off; inactive means mostly below about 17%
UGM FP inh: inhibitors of M. tuberculosis UDP-galactopyranose mutase; 0.06% of 320,000 active; inhibition, % at 10 µM; AID 504406; P9WIQ1; purified UGM, fluorescence polarization probe displacement; in the data active means inhibition above about 10%, passing the limit was not always enough; inconclusive means no clear call, values can overlap the other calls
VHR inh abs: blocks human VHR1 dual specificity phosphatase; P51452; recombinant VHR phosphatase, pNPP absorbance; inhibition, % at 13.3 µM; 0.52% of 290,000 active; in the data active means inhibition above about 50%
Target sequence (P51452 whole entry, looked up): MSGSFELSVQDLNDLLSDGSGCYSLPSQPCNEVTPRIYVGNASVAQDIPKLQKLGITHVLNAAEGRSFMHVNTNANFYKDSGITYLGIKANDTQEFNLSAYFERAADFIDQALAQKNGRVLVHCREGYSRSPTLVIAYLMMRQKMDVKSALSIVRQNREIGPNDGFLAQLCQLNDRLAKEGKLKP
Mtb betalactam: beta-lactam sensitization of Mtb H37Rv | M. tuberculosis H37Rv growth with meropenem, percent inhibition | inhibition, % at 25 µM | 0.27% of 330,000 active | AID 434955; call rule not given here;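 further: growth measured after seven days incubation then overnight dye step; 0% = bacteria only wells and 100% = bacteria with antibiotic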
Rv3671c inh: inhibits the M. tuberculosis serine protease Rv3671c; 0.048% of 320,000 active; P9WHR9; inhibition, % at 5.96 µM;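 further: extracellular domain of Rv3671c used as enzyme; 0% = enzyme with DMSO and 100% = no enzyme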
Rv3671c confirm: Rv3671c protease inhibition, confirmation | shares compounds with Rv3671c inh | inhibition, % at 5.96 µM | 40% of 140 active | AID 2761
An asterisk follows results filed as active; ? = inconclusive; nt = no result shown; + = active, no number. Unless noted, no stated cut-off is given here; in the data, active means inhibition above about 38%; inactive means the rest.

SMILES	Mtb hypoxia inh	UGM FP inh	VHR inh abs	Mtb betalactam	Rv3671c inh	Rv3671c confirm
O=C(Oc1cncc(Cl)c1)c1ccco1	-2	-1	-5	-4	63*	88*
c1ccc(-c2c[nH]c3[n+]2CCCCC3)cc1	nt	0	4	-4	-2	nt
COc1ccc(OC)c(CNC(=O)C(C)n2nc(C)c3c(C)n(-c4ccccc4)nc3c2=O)c1 (stereo unspecified)	11	3	10	0	-7	nt
Nc1ccc(O)c2c1C(=O)c1ccccc1C2=O	nt	4	4	3	56*	38*
COc1cccc(CSc2nc3ccncc3[nH]2)c1	-3	-5	-10	4	183*	-1
c1ccc(CCN2CN=C(Nc3nc4ccccc4s3)NC2)cc1	5	-1	25	95	78*	9
CCCn1nc([N+](=O)[O-])c(C(C#N)c2nc3ccccc3s2)c(Cl)c1=O (stereo unspecified)	14	1	5	59	40*	31
COc1cc(OC)nc(NC(=O)COC(=O)c2cccc(Cl)c2)n1	-1	0	-11	0	+	-15
CC1(C)Cc2c(C#N)c(NCCc3ccccc3)nc(-c3ccco3)c2CO1	-2	0	-2	-13	81*	15
O=c1c2ccccc2[se]n1-c1ccccc1	nt	nt	16	49	40*	41*
Cc1cc2oc(=O)c3c(c2cc1OC(=O)c1ccco1)CCCC3	-5	-6	11	0	7	nt
COC(=O)c1ccccc1-c1c2ccc(=N)cc-2oc2cc(N)ccc12	nt	138*	nt	39	166*	164*
Cc1ccc(/C=C(\C#N)C(=O)Nc2c(C)cccc2C)s1	9	0	29	-4	-15	nt
Cc1onc(-c2ccccc2)c1-c1nc2ccccc2c(=O)o1	-6	4	-2	10	49*	62*
CC(=O)NNc1cc(C)nc(NS(=O)(=O)c2ccc(C)cc2)n1	8	1	4	-1	-2	nt
COc1ccc(C(=O)N/N=C/c2cc3ccccc3[nH]c2=S)cc1	nt	5	8	40	44*	45*
CC(=O)[C@]1(O)Cc2c(O)c3c(c(O)c2[C@@H](O[C@H]2C[C@H](N)[C@H](O)[C@H](C)O2)C1)C(=O)c1ccccc1C3=O	nt	70*	nt	99	69*	81*
Cc1cccc2c(N=O)c(O)[nH]c12	11	1	30	-9	48*	31
CC(=O)Nc1ccc(S(=O)(=O)NNC(=O)c2ccc(S(=O)(=O)N3CCCCC3)cc2)cc1	-5	-2	-11	0	12	nt
CN(C)S(=O)(=O)N1C(=O)c2ccccc2C1=O	9	1	31	-1	0	nt
O=C(N/N=C/c1cc([N+](=O)[O-])ccc1O)NC12CC3CC(CC(C3)C1)C2	nt	1	-5	57	52*	20
COC(=O)C1=C(c2ccc(F)cc2F)CC2CCC1N2C(=O)NCc1ccc(C(F)(F)F)cc1 (stereo unspecified)	2	nt	nt	nt	nt	nt
CCOC(=O)c1ccc(NC(=O)c2cn(-c3ccccc3)nc2-c2ccncc2)cc1	-8	-4	5	-2	193*	-40
COc1ccc2cc3cc(C(=O)NCCCN4CCOCC4)oc3nc2c1	nt	-1	21	11	-7	nt
CCCCCCNC(=O)C(=O)NCCc1ccc(Cl)cc1	-2	1	16	-9	-15	nt
SMILES	Mtb hypoxia inh	UGM FP inh	VHR inh abs	Mtb betalactam	Rv3671c inh	Rv3671c confirm
Cc1cc(OC(=O)c2ccco2)c2c3c(c(=O)oc2c1)CCCC3	nt	-2	22	100	60*	73*
Cc1ccc(OCCn2cc(/C=N/NC(=O)c3ccncc3)c3ccccc32)cc1	nt	4	-2	98	40*	26
O=C(O)C1C2C=CC(C2)C1C(=O)NCc1cccnc1 (stereo unspecified)	1	1	22	-5	77*	-9
N#CCN(CC#N)C(=O)C1c2ccccc2Oc2ccccc21	nt	9	-16	-1	104*	5
O=C1c2ccccc2NC(c2cn[nH]c2-c2ccccc2)N1O (stereo unspecified)	8	-1	-2	2	-2	nt
COc1ccc(NS(=O)(=O)c2cc(NC(=O)[C@H](C)NC(N)=O)ccc2N2CCCC2)cc1	4	3	nt	-2	6	nt
O=C(NC(=S)NNC(=O)c1ccccc1O)c1cccnc1	3	2	40	6	47*	44*
